Experimental findings from PubChem BioAssay are described below.

Experiment [1] in a line: resazurin metabolic signal in HepG2 cells – cell-based, resazurin fluorescence, 24 h, PK04 Diversity Set, profiling panel (AID 1172). Also: test concentration not given here. As to conditions: HepG2 viability, higher = more signal.
The nature of experiment [2]: budding yeast growth changes without added modifier – OD600, strain BY4716, 24 h, basal condition, primary screen (AID 1173). To be noted: S. cerevisiae BY4716 growth, OD600, 24 h; higher = more signal, called active from +8 up or from −8 down.
Experiment [3] can be described thus: viability profiling in MM1S myeloma cells – cell-based, resazurin fluorescence, basal, 24 h, PK04 Diversity Set, profiling panel (AID 1174).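 Also: MM1S multiple myeloma cell line; test concentration not given here.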 As to conditions: higher = more signal, called active from +8 up or from −8 down. For orientation: Alamar Blue is a resazurin reagent that responds to reducing activity.
The target of experiment [4] is Dihydroorotate dehydrogenase (quinone), mitochondrial (Plasmodium falciparum (isolate 3D7)) (UniProt Q08210). Description: inhibition of P. falciparum DHODH – biochemical, C-terminal His tag, absorbance 600 nm, primary screen (AID 1175).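 Also: recombinant parasite enzyme with a five histidine tag at its C terminus; test concentration not given here.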 To be noted: PfDHODH enzyme, DCIP absorbance 600 nm; higher = more signal, called active from +8 up or from −8 down.
Experiment [5] can be described thus: inhibition of PAO1 biofilm formation – strain PAO1, LB-PBS medium, absorbance 600 nm, primary screen (AID 1176). Also: test concentration not given here. As to conditions: P. aeruginosa PAO1 growth/biofilm, A600, 12 h; higher = more signal.
A short description of experiment [6]: growth modulation of vineyard yeast isolate – strain RM11-1a, OD600, basal, 24 h, primary screen (AID 1177).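 Also: cultures grown under basal conditions with no added stressor; test concentration not given here.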 As to conditions: S. cerevisiae RM11-1a growth, OD600, 24 h; higher = more signal, called active from +8 up or from −8 down.
A short description of experiment [7]: growth of efflux-deficient E. coli DRC39 – strain DRC39, OD650, 24 h, E. coli filamentation inducers, primary screen (AID 1178).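 Also: growth measured as culture turbidity by optical density at 650 nm; test concentration not given here.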 To be noted: E. coli DRC39 acrAB, higher = more signal, called active from +8 up or from −8 down.
A short description of experiment [8]: growth of efflux-deficient E. coli DRC39 – strain DRC39, OD650, 48 h, E. coli filamentation inducers, primary screen (AID 1179).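 Also: screen aims at cell division blockers that make cells filament.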 As to conditions: E. coli DRC39 delta-acrAB growth, higher = more signal, called active from +8 up or from −8 down.
The nature of experiment [9]: viability profiling in RPMI8226 myeloma cells – cell-based, resazurin fluorescence, basal, 24 h, PK04 Diversity Set, profiling panel (AID 1180).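 Also: RPMI8826 multiple myeloma cell line at 5000 cells per well; test concentration not given here.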 As to conditions: higher = more signal.
For experiment [10], the target named is E3 ubiquitin-protein ligase XIAP (Homo sapiens) (UniProt P98170). Briefly: small molecules binding XIAP protein – biophysical, small-molecule microarray, fluorescence 635 nm, primary screen (AID 1181).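 Also: score merges 667 nm emission and signal to noise over triplicate slides.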 To be noted: higher = more signal.

The structures appear in SMILES notation. Calls of active or inactive are those of the source. Unless noted, no rule for the calls is given here.

E3 ubiquitin-protein ligase XIAP (Homo sapiens), sequence (P98170 whole entry, looked up): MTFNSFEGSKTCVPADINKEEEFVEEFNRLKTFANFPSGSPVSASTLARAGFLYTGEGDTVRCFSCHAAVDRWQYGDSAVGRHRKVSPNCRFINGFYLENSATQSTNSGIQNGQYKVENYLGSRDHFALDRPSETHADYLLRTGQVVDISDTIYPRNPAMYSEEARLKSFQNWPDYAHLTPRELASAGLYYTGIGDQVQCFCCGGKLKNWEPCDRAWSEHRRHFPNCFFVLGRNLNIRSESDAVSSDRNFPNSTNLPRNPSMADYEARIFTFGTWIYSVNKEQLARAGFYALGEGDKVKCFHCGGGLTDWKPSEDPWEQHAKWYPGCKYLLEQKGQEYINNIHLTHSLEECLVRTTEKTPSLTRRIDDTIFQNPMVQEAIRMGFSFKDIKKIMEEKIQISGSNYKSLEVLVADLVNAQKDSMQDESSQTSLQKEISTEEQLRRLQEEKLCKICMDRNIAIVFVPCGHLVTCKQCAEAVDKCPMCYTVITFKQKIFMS
Dihydroorotate dehydrogenase (quinone), mitochondrial (Plasmodium falciparum (isolate 3D7)), sequence (Q08210 whole entry, looked up): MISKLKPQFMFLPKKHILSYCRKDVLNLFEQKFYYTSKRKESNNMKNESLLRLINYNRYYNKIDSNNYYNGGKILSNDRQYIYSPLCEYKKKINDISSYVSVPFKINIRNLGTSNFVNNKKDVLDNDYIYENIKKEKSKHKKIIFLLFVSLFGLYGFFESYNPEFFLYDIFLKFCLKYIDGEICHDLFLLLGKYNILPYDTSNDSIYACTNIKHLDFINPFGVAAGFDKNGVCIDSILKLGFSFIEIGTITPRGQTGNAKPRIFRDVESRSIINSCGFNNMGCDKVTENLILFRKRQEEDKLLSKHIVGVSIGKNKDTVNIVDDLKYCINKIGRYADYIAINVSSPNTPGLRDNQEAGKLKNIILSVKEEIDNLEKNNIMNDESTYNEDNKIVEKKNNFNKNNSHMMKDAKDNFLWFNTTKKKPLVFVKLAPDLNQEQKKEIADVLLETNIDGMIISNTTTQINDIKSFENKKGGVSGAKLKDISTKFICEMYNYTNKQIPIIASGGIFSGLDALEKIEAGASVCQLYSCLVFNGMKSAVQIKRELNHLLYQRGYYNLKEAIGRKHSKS

Consider `COC(=O)c1ccc([C@H](NC(=O)c2ccco2)[C@]2(C)C[C@H]2C2CCCCC2)cc1`, for which the z-score in [1] is -2.18; in experiment [2] it was 1.23 (inactive); in experiment [3], -0.806 (inactive); in experiment [5] it was 0.619 (inactive); in [6] it was 0.158 (inactive); in [7] it was -0.827 (inactive). Further, the figures for the z-score in experiment [8] and in experiment [9] were -0.565 (inactive) and -2.26, respectively. The composite z-score in experiment [4] was -0.751 (inactive); in [10] it was -0.0668.
Turning to `COc1ccc([Si](C)(C)[C@@H]2[C@@H](CCn3cc([C@H](O)c4ccccc4)nn3)O[C@]3(C(=O)N(Cc4ccc(N5CCC5=O)cc4)c4ccccc43)[C@H]2C)cc1`, the z-score in experiment [1] is 0.606; in experiment [2], 0.204 (inactive); in [3], -0.189 (inactive); in experiment [5], 1.36 (inactive); in experiment [6], 2.06 (inactive); in experiment [7] it was 1.57 (inactive). For the same molecule, the z-score in [8] is 1.18 (inactive); in [9], 1.1. The results for the composite z-score in experiment [4] and in [10] were -0.102 (inactive) and -0.239, respectively.
In the case of `COC(=O)c1c(CC[C@@H](CO)NC(=O)N[C@H](Cn2cc(C3(O)CCCCC3)nn2)C(C)C)oc(C(C)=O)c1C(=O)OC`, the z-score is -0.752 in experiment [1]; -3.03 (inactive) in experiment [2]; 0.679 (inactive) in [3]; -0.24 (inactive) in experiment [5]; -0.834 (inactive) in [6]; 1.4 (inactive) in experiment [7]. For the same molecule, the z-score was 0.669 (inactive) in [8] and 0.0252 in experiment [9]. Further, the composite z-score in [4] is -4.51 (inactive); in experiment [10], -0.102.
In the case of `COCCOC(=O)N1C(=O)[C@@]2(c3cc(C#CC4=CCCCC4)ccc31)[C@H](C(N)=O)[C@H]1C(=O)O[C@H](c3ccccc3)[C@H](c3ccccc3)N1[C@@H]2c1ccccc1OCCO`, the z-score in [1] is -2.76; in [2] it was 0.132 (inactive); in experiment [3], -4.34 (inactive); in [5], 2.21 (inactive); in [6], 1.23 (inactive); in [7], -1.4 (inactive). For the same molecule, the z-score in experiment [8] is -1.23 (inactive); in experiment [9] it was -5.78. Further, the results for the composite z-score in experiment [4] and in experiment [10] were -0.295 (inactive) and 0.0899, respectively.
With `CC(C)(C)N1CC=CC23O[C@@H]4C=CCCOC(=O)C4[C@H]2C(=O)N(CCO)[C@@H]3C1=O` (stereo not given in full), the z-score in [1] was 0.388; in experiment [2], 0.0947 (inactive); in experiment [3] it was -0.512 (inactive); in experiment [5] it was 0.345 (inactive); in experiment [6], 0.451 (inactive); in experiment [7] it was -1.02 (inactive). The z-score was -1.05 (inactive) in [8] and -1.13 in [9]. The composite z-score in experiment [4] is 0.427 (inactive); in experiment [10] it was 0.072.
`C=CCOC(=O)[C@H]1[C@@H]2C(=O)O[C@@H](c3ccccc3)[C@@H](c3ccccc3)N2[C@@H](c2ccc(OCCOC(=O)[C@@H]3C[C@@H]4C(=O)N5CCC[C@H]5C(=O)N4[C@@H]3c3ccc(O)cc3)cc2)[C@]12C(=O)Nc1ccc(I)cc12`: the z-score in [1] is -0.384; in experiment [2], 1.04 (inactive); in [3], -0.996 (inactive); in [5], 3.91 (inactive); in experiment [6], 1.08 (inactive); in experiment [7], -0.102 (inactive). The results for the z-score in [8] and in experiment [9] were 0.0802 (inactive) and -0.686, respectively. Moreover, the composite z-score is -1.13 (inactive) in experiment [4] and -0.083 in experiment [10].
On to `CCCCN1CC=CC23O[C@@H]4/C=C\CCC(C)OC(=O)C4[C@H]2C(=O)N(C(CO)C(C)C)[C@@H]3C1=O` (stereo not given in full), for which the z-score was 0.229 in [1]; 0.844 (inactive) in experiment [2]; 0.382 (inactive) in experiment [3]; 0.991 (inactive) in experiment [5]; 0.164 (inactive) in experiment [6]; 0.375 (inactive) in experiment [7]. Also, the z-score in experiment [8] was 0.156 (inactive); in experiment [9], -0.0048. In addition, the figures for the composite z-score in experiment [4] and in experiment [10] were -1.29 (inactive) and 0.48, respectively.
As for `COc1ccc([Si](C)(C)[C@@H]2[C@@H](CC(=O)N(CCO)Cc3ccccc3)O[C@]3(C(=O)N(Cc4cccc(N5CCOC5=O)c4)c4ccccc43)[C@H]2C)cc1`, the z-score in experiment [1] was -1.89; in [2], 0.0608 (inactive); in experiment [3], -3.23 (inactive); in experiment [5] it was 1.76 (inactive); in experiment [6], 2.67 (inactive); in experiment [7], 0.577 (inactive). Moreover, the z-score was -0.463 (inactive) in experiment [8] and -2.42 in [9]. Moreover, the composite z-score in experiment [4] is 0.0205 (inactive); in experiment [10], -0.02.
Regarding `COc1ccc([Si](C)(C)[C@H]2[C@H](CC(=O)N(CCO)Cc3ccccc3)O[C@@]3(C(=O)N(Cc4cccc(N5CCOC5=O)c4)c4ccccc43)[C@@H]2C)cc1`, the z-score was -2.5 in experiment [1]; 0.181 (inactive) in experiment [2]; -3.55 (inactive) in experiment [3]; 1.28 (inactive) in experiment [5]; 2.36 (inactive) in experiment [6]; -0.566 (inactive) in [7]. In addition, the z-score in experiment [8] is -0.639 (inactive); in experiment [9], -3.7. In addition, the composite z-score was 0.966 (inactive) in experiment [4] and -0.0562 in experiment [10].
With `CC(C)C(=C=CC[C@H](O)c1cccc(OCCO)c1)C[C@H](O)c1cc(Cl)cc(Cl)c1O`, the z-score is 0.84 in experiment [1]; -4.38 (inactive) in experiment [2]; 0.0849 (inactive) in experiment [3]; 0.33 (inactive) in experiment [5]; 0.233 (inactive) in experiment [6]; 0.889 (inactive) in experiment [7]. The z-score was 0.709 (inactive) in [8] and 1.61 in [9]. Also, the composite z-score was -0.0151 (inactive) in experiment [4] and -0.16 in experiment [10].
As for `Cc1ccccc1C(O)C1C=CC2C(=O)N(C)C(=O)C2N1N(c1ccccc1)c1ccccc1` (stereo not given), the z-score was -0.417 in [1]; 0.0882 (inactive) in experiment [2]; -0.166 (inactive) in experiment [3]; 0.53 (inactive) in experiment [5]; 0.591 (inactive) in [6]; -0.209 (inactive) in experiment [7]. The z-score in experiment [8] was -0.334 (inactive); in [9] it was -0.0373. Besides, the results for the composite z-score in experiment [4] and in experiment [10] were 0.0842 (inactive) and 0.396, respectively.
Turning to `Cc1ccc(S[C@]2(C(=O)O)CC(=O)N(C3Cc4ccccc4C3)[C@@H]2c2ccc(CO)cc2)cc1`, the z-score in experiment [1] was -0.684; in [2] it was -0.528 (inactive); in [3] it was -0.444 (inactive); in experiment [5], 1.15 (inactive); in experiment [6], -0.157 (inactive); in experiment [7], -0.185 (inactive). For the same molecule, the z-score in experiment [8] is -0.108 (inactive); in experiment [9], -0.396. Further, the composite z-score was -1.03 (inactive) in [4] and -0.205 in experiment [10].
